# PubChem BioAssay AID1851 (National Center for Advancing Translational Sciences (NCATS), 2009)
# Several values for one entry are separate records, joined by “and”; a condition that tells them apart may be missing. Equal entries are not always repeated. Out of some 16,000 compounds screened, about 2,600 (16%) were called active. Roughly 20% stayed inconclusive and do not appear here. Calls follow the shape of the dose curve; as a rule, active = well fitted curve in the direction sought with a large enough effect; inconclusive = small, poorly fitted or top-dose-only effect, or effect the other way; inactive = no such curve, though single readings can be large or run the other way. These entries were drawn from the full list. More than one record can exist for a structure, and the calls need not agree.
# Target: Cytochrome P450 2D6 (Homo sapiens) (UniProt P10635)
# Sequence (P10635 whole entry, looked up): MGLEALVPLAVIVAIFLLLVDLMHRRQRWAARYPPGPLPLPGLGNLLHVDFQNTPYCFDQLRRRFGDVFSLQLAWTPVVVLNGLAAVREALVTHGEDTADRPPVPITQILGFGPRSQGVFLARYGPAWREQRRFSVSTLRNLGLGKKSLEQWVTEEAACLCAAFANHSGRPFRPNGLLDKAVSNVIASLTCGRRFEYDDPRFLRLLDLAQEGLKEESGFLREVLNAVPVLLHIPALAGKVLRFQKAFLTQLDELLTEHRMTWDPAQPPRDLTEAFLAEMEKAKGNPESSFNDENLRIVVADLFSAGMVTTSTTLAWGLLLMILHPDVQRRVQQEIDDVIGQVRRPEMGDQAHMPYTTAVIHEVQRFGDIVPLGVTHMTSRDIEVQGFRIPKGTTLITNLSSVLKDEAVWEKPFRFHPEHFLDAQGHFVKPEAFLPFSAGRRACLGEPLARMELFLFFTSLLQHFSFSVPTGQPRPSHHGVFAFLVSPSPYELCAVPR
# Test: Cytochrome panel assay with activity outcomes
# Details: recombinant CYP, pro-luciferin dealkylation, luminescence, p450-cyp2d6; series mostly up to 57.1 µM
# % is scaled to controls: 0 for no effect and ±100 for the full control effect.
Structure (SMILES),AC50,"activity, negative = inhibition"
O=C(Nc1nnc(C2CC2)s1)c1ccc(S(=O)(=O)c2ccccc2)cc1,inactive,–
COCCNC(=O)CCCCCn1c(=S)[nH]c2ccccc2c1=O,inactive,–
Cc1cc(C)cc(OCC(=O)Nc2ccc3c4c(cccc24)CC3)c1,inactive,–
O=C(Oc1ccccc1)N1CCC2(CC1)CCN(c1cccc(-c3ccccc3)c1)CC2,inactive,–
Cn1cccc1C(=O)N1CCC2(CCCN(c3cccc(-c4ccccc4)c3)C2)CC1,inactive,–
CN1CCN(CC(=O)N2c3ccccc3C(=O)Nc3cccnc32)CC1,inactive and 31.6 µM (active),–
O=C(CCN1C(=O)C2C3C=CC(C3)C2C1=O)N1CCN(c2cccc(Cl)c2)CC1 (configuration not stated),inactive,–
O=C(Oc1ccc(OC(=O)c2ccco2)c(S(=O)(=O)c2ccc(Br)cc2)c1)c1ccco1,inactive,–
O=C(c1cc(C(F)(F)F)cc(C(F)(F)F)c1)N1CCC2(CCN(Cc3ccccc3)CC2)CC1,inactive,–
CC[N+](C)(CC)CCOC(=O)C1c2ccccc2Oc2ccccc21,3.98 µM (active),–
Cc1ccc(S(=O)(=O)N[C@H](C(=O)N2CCC(C(=O)NCC(=O)O)CC2)C(C)C)cc1,inactive,–
CCC(=O)O[C@@H]1[C@H](C)O[C@H](O[C@H]2[C@@H](N(C)C)[C@H](O)[C@@H](O[C@@H]3[C@@H](CC=O)C[C@@H](C)[C@@H](O)/C=C\C=C/C[C@@H](C)OC(=O)C[C@@H](OC(=O)CC)[C@H]3OC)O[C@H]2C)C[C@]1(C)O,inactive,–
CN(C)CCOC(=O)c1ccc(N)cc1,–,11.9% [at 11.4 µM] (inactive)
Cc1cccc(N/C(=N\S(=O)(=O)c2ccccc2)C(F)(F)F)c1,inactive,–
Cc1scc2c1N(C(=O)CN1CCN(C)CC1)c1ccccc1NC2=O,inactive and 5.01 µM (active),–
CCOC(=O)C(=Cc1ccc(F)cc1)C(=O)OCC,inactive,–
COc1ccc(Cn2c(SCc3ccccc3C)nc3cc(OC)c(OC)cc3c2=N)cc1,1.26 µM (active),–
N#CCCSC(=S)[C@H]1CCCC1=N,–,-9.64% [at 11.4 µM] (inactive)
O=C1NC(O)=NC1(c1ccccc1)c1ccccc1,inactive,–
C=CCNc1nc(Cl)nc(Nc2ccc(OC)cc2)n1,inactive,–
O=C(OCc1ccc(Cl)cc1Cl)c1cccnc1Cl,15.8 µM (active),–

Structure (SMILES),AC50,"activity, negative = inhibition"
Cn1c(-c2ccc3c(c2)OCO3)cc(=O)c2ccccc21,1.58 µM (active),–
CCCN(CCC)C[C@@H]1CCCCN1CCNC(=O)N1c2ccccc2C(=O)Nc2cccnc21,2.51 µM (active),–
Cc1ccccc1OCC(=O)OC1CCN(C)CC1,inactive,–
COc1cc(-n2ccnc2SC)c(Cl)cc1Cl,inactive,–
CC1(C)C2([N+](=O)[O-])CN3CC1([N+](=O)[O-])CN(C2)C31CCCC1,inactive,–
Cn1cc(-c2nc3cnc(Oc4ccccc4)nc3n(C3CC3)c2=O)c2ccccc21,inactive,–
COc1ccc(O[C@H]2C=C[C@@H](c3ccccc3)O[C@H]2CO/N=C(/C)CCC(=O)OC[C@@H]2O[C@H](C#Cc3ccccc3)C=C[C@@H]2Oc2ccc(C)cc2)cc1,–,11.9% [at 11.4 µM] (inactive)
S=C(NCCSCc1ccc(Cl)cc1Cl)Nc1ccccc1,6.31 µM (active),–
COC(=O)CNC(=O)CCCCC(=O)NCC(=O)OC,inactive,–
CCN(CC)C(=O)CCNS(=O)(=O)c1ccc(C)cc1,inactive,–
O=C(C1=C(O)C(=O)N(Cc2ccco2)C1c1ccccc1)c1cccs1 (configuration not stated),inactive,–
Cc1nc(SCC(=O)Nc2ccc(N3CCOCC3)cc2)nc(C)c1C,inactive,–
COc1cccc(/C=c2/s/c(=C(\C#N)C(=O)N3CCOCC3)n(-c3ccccc3)c2=O)c1,inactive,–
Cn1ncc2c(Nc3cccc(C(=O)O)c3)ncnc21,inactive,–
COCCn1c(=O)c(-c2cn(C)c3ccccc23)nc2cnc(Oc3ccccc3)nc21,inactive,–
CC(C)c1ccc(CNc2cc(N3CCCC3)ccc2[N+](=O)[O-])cc1,inactive,–
COc1ccc(-n2c(=O)c(-c3cccs3)nc3cnc(N4CCOCC4)nc32)cc1,inactive,–
CC(C)CNS(=O)(=O)c1cc(C(=O)N2CC(C)OC(C)C2)c(Cl)cc1Cl (configuration not stated),inactive,–
Nc1cc(N)nc(SCC(=O)NNC(=O)c2ccc(Cl)cc2)n1,inactive,–
CC1=CC(=C2C(=O)c3ccccc3C2=O)C=C(C)N1Cc1ccco1,inactive,–
CC1(CCC#N)N=C(SCCC#N)N(c2ccccc2)C1=O (configuration not stated),inactive,–

Structure (SMILES),AC50,"activity, negative = inhibition"
COc1cccc2c1OC[C@@H](CO)[C@H]2N(C)C(=O)Nc1ccc(Cl)cc1Cl,3.55 µM (active),–
O=C(NNC(=O)C1CCCCC1)c1cnccn1,inactive,–
CCCSc1cc(N2CCCC2)nc(-c2ccccc2)n1,inactive,–
Cc1c(N(C)C)c(=O)n(-c2ccccc2)n1C,–,1.13% [at 25.6 µM] (inactive)
Cc1ccccc1OCC(O)Cn1c(NCc2ccccc2)nc2c1c(=O)[nH]c(=O)n2C (configuration not stated),inactive,–
Cc1ccc(S(=O)(=O)NC(=O)OC23COCN2COC3)cc1,–,18.1% [at 11.4 µM] (inactive)
CN1c2ccccc2Oc2c(c(=O)n(C)c(=O)n2C)C1c1cccc([N+](=O)[O-])c1 (configuration not stated),inactive,–
CS(=O)(=O)Nc1cccc(-c2nc(N3CCNCC3)c3ccccc3n2)c1,10 µM (active),–
Cc1cc(C)c(C#N)c(Oc2ccccc2)n1,inactive,–
COCCCNC(=O)C1CC(=O)N(Cc2ccc(OC)cc2)C1 (configuration not stated),inactive,–
O=C1c2ccccc2C(=O)N1CCSC(=S)N1CCOCC1,inactive,–
Cc1cc(NC(=O)c2cc(C(C)C)on2)no1,inactive,–
Cc1cc2nc(C3CCCN(C(=O)NCc4ccccc4)C3)[nH]c2cc1C (configuration not stated),5.01 µM (active),–
C=CC[C@@H]1C=C[C@@H](O/N=C\C[C@@H]2C=C[C@H](OC(C)=O)[C@H](COC(C)=O)O2)[C@@H](CO)O1,–,-12% [at 11.4 µM] (inactive)
CC(C)On1c(SC(C)C)nc2ccccc2c1=O,inactive,–
C=CC[n+]1c(-c2ccc(C)cc2)csc1NNC(=O)Nc1ccccc1,3.16 µM (active),–
NNC(=O)CNC(c1ccccc1)c1cc(Br)ccc1NC(=O)c1ccccc1Br (configuration not stated),7.94 µM (active),–
O=C(Cc1cccc2ccccc12)N/N=C/c1ccc(Sc2nc3ccccc3s2)o1,inactive,–
O=C(Cc1ccc(S(=O)(=O)N2CCOCC2)s1)Nc1nc2c(s1)CCCC2,inactive,–
O=C(CSc1nc(-c2ccccc2)nc2ccccc12)Nc1nccs1,inactive,–
